Screens as filed in PubChem.
KB-3-1 cytotox – KB-3-1 parental cell cytotoxicity; KB-3-1 viability, CellTiter-Glo ATP luminescence, 72 h; 400,000 tested, 1.4% active; Potency, µM (doses to about 46.1 µM), most hits filed as cytotoxic; AID 1347075; further: nearly all actives have a fitted effect of over 60% in size
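Parental KB-3-1 adenocarcinoma cells in phenol-red-free DMEM with 10% FBS were pin-treated with compounds at several concentrations, incubated 72 h at 37 °C, and viability read by CellTiter-Glo luminescence; concentration-effect curves were fitted after normalization.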
KB-V1 MDR tox – kills drug-selected multidrug resistant KB-V1 cells. Potency, µM (titrated, usually from 46.1 µM), most hits filed as cytotoxic. KB-V1 MDR cells viability, CellTiter-Glo, 72 h. 400,000 tested, 3.4% active; further: nearly all actives have a fitted effect of over 60% in size
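Cytotoxicity via CellTiter-Glo luminescence after 72 h compound exposure at 37 degrees C. Cells: drug-selected KB-V1 line, DMEM phenol-red free plus 10% FBS. Compounds tested at multiple concentrations; normalized data fitted to concentration-effect curves.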
HT1080 IDH1KD tx – kills HT-1080 cells with IDH1 knockdown; Potency, µM (doses to about 46.1 µM), most hits filed as cytotoxic; HT-1080 IDH1 knockdown viability, ATP luminescence, 48 h; 360,000 tested, 2% active
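After a 2 h attachment period, IDH1KD HT-1080 cells took pin-transferred compound for 48 h at 37 °C; ATP-based luminescence after 10 min room-temperature reagent incubation reported viability.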
MCF10A rereplic – induces DNA re-replication in MCF 10a normal breast cells. MCF 10A DNA re-replication, Hoechst nuclear intensity, 48 h. AID 624296. Potency, µM (series often up to 46.1 µM), usual class: activators. 350,000 tested, 2.9% active; further: nearly all actives have a fitted effect of over 50% in size
HT1080-NT tox – kills 2HG-producing HT-1080-NT fibrosarcoma cells; 360,000 tested, 1.6% active; HT-1080-NT fibrosarcoma viability, CellTiter-Glo ATP luminescence, 48 h; Potency, µM (top dose mostly 46.1 µM), actives largely listed as cytotoxic;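 further: NT is the 2HG producing partner of a matched IDH1 knockdown line; nearly all actives have a fitted effect of over 55% in size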
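750 cells/well, RPMI + 5% FBS; 2 h settle, compound pin-transfer, 48 h at 37 degrees C. CellTiter-Glo 10 min RT, luminescence. Normalized to DMSO and media-only wells.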
SW480 rereplic – DNA re-replication induction in SW480 cells. AID 624297. Potency, µM (series often up to 46.1 µM), actives largely listed as activators. 340,000 tested, 1.8% active. SW480 DNA re-replication, Hoechst DNA content imaging, 48 h; further: nearly all actives have a fitted effect of over 55% in size
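Readout is total intensity of Hoechst-stained nuclei, excited at 405 nm and collected at 500-530 nm. Compound treatment lasted 48 hr at 37 C in 5% CO2 before staining.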
Hits are given with their value; - = inactive; ? = inconclusive; . = no result given; [ ] = remark or other dose. Most compounds without a hit are left out; they make up all but 8% or so of the library. The call rests on the fitted dose curve; in most records, active means well fitted curve in the direction sought with a large enough effect; inconclusive means small, poorly fitted or top-dose-only effect, or another doubt; inactive means no such curve, though single readings can be large; an effect the other way counts as inactive or inconclusive.

SMILES | KB-3-1 cytotox | KB-V1 MDR tox | HT1080 IDH1KD tx | MCF10A rereplic | HT1080-NT tox | SW480 rereplic
O=C(Nc1ccc(Oc2ncccn2)cc1)c1ccco1 | - | - | - | - | - | -
COc1cc(CNCc2ccccn2)ccc1OCC(=O)NC(C)(C)C | - | 21µM | - | - | - | -
Cc1ccc(CNC(=O)c2cnn3c(C)c(Cc4c(F)cccc4Cl)c(C)nc23)cc1 | - | - | . | . | . | .
O=C(/C=C/c1ccc2c(c1)OCO2)NCCSCc1c(Cl)cccc1Cl | - | ? | ? | 9.2µM | - | -
Cn1nnnc1SCCNCc1ccc(OCc2ccccc2)cc1 | - | ? | . | . | . | .
Cc1ccc(NC(=O)CN2c3cccc4cccc(c34)S2(=O)=O)cc1 | - | 23µM | - | ? | - | -
CCCN(Cc1nnc(-c2ccccc2Cl)o1)C(=O)c1ccc(C)c(S(=O)(=O)N2CCOCC2)c1 | - | ? | - | - | - | -
CC(C)(C)c1cc(NC(=O)c2ccc(OC3CCCC3)cc2)no1 | ? | 16µM | ? | - | - | -
Cc1ccc(-n2c(Cc3cccs3)nnc2SCC(=O)Nc2ccc(F)c(F)c2)cc1 | - | - | 11µM | ? | -[9.24 µM] | -
CC(=Nc1ccccc1)C1=C(O)C(Cc2ccc(F)cc2)NC1=O (centres undefined) | 1.8µM | ? | 2.6µM | . | 2.6µM | .
COc1cc(/C=C/C(=O)O)cc(S(=O)(=O)Nc2ccc3c(c2)CCC3)c1OC | - | - | - | - | - | -
O=C(Nc1ccccc1C(=O)NC(Cc1ccccc1)C(=O)O)c1ccco1 (centres undefined) | - | - | - | - | - | -
Cc1ccc(S(=O)(=O)NCc2ccncc2)cc1C | ? | - | 23.1µM | - | - | -
c1ccc(CN2CCC(=NNc3nc4ccccc4[nH]3)CC2)cc1 | - | - | ? | ? | - | 23µM
O=C(NC(=S)Nc1ccc2ncccc2c1)c1ccccc1 | ? | - | - | - | - | -
O=C(NC(=S)Nc1ccccc1)c1cc(-c2ccccc2)nc2ccccc12 | - | - | - | - | - | -
COc1ccc(NC(=O)NC2CCCCCCC2)cc1OC | - | ? | - | - | - | ?
CCOC(=O)c1cnc(-n2nc(C)cc2C)nc1Nc1ccc(O)cc1 | ? | ? | - | - | - | -
O=C(COc1ccc(Cl)cc1Cl)Nc1ccccn1 | ? | ? | 10µM | - | -[9.24 µM] | -
COc1ccc(CNC(=O)Cn2cnc3c(NCc4ccccc4)ncnc32)cc1 | 10.3µM | - | 16.4µM | ? | 14.6µM | 13µM
CCCn1nc(C(=O)NC2CCCc3ccccc32)c2ccccc2c1=O (centres undefined) | - | 23µM | - | - | - | -
C=CCOc1ccc(C2C3=C(CCCC3=O)N(CC(=O)O)C3=C2C(=O)CCC3)cc1OCC | - | ? | - | - | - | -
COc1cc(-c2noc(CCCC(=O)NCc3ccccc3)n2)cc(OC)c1OC | - | 6.5µM | ? | - | - | -
O=c1oc(CCO)cc2ccc(-c3ccc4[nH]ccc4c3)cc12 | - | - | - | - | - | -
O=C(Nc1cc(S(=O)(=O)N2CCCCC2)ccc1O)c1ccccc1NS(=O)(=O)c1ccc(F)cc1 | - | - | ? | ? | ? | -
SMILES | KB-3-1 cytotox | KB-V1 MDR tox | HT1080 IDH1KD tx | MCF10A rereplic | HT1080-NT tox | SW480 rereplic
NC(=O)c1ccc(-c2nnn(CC(=O)N(C3CCCC3)C3CCS(=O)(=O)C3)n2)cc1 (centres undefined) | - | - | - | - | -[9.24 µM] | -
Cc1cc(C(C)(C)C)cc(C)c1C[n+]1ccc2ccccc2c1 | 1.64µM | - | ? | ? | ? | -
OC(CCCN1CCCCC1)(c1ccccc1)c1ccc(C(F)(F)F)cc1 (centres undefined) | - | - | ? | 21µM | ? | ?
O=c1c2ccccc2nc(SCCN2CCCCC2)n1CCc1ccccc1 | - | - | 15µM | ? | ? | ?
O=C(Nc1ccncc1)c1ccc(Cl)c(S(=O)(=O)N2CCCCC2)c1 | ? | ? | 8.2µM | 13µM | ? | -
COc1ccc(-n2c(Cc3cccn3C)nnc2SCC(=O)NCc2ccc(F)cc2)cc1 | - | ? | - | - | - | -
CCc1cc(=O)oc2cc(OCC(=O)NCc3ccccn3)ccc12 | - | - | - | ? | - | 11.6µM
Cc1cccc(C)c1Nc1c(-c2ccsc2)nc2ncccn12 | - | 12µM | ? | - | - | -
CC1CCCCN1C(=O)c1ccc(C(=O)N2CCCCC2C)cc1 (centres undefined) | - | - | - | - | - | -
Cc1ccc(-n2c(Cc3cccn3C)nnc2SCC(=O)N2CCc3ccccc32)cc1 | - | 6.51µM | - | - | - | -
Cc1ccc(C(=O)NC(C#N)=C(Cl)Cl)cc1 | ? | - | 21µM | 9.2µM | 6.5µM | ?
CCOC(=O)CCN | - | - | - | - | - | -
COc1ccc(C)cc1NS(=O)(=O)c1ccc(NC(=O)CN(c2cc([N+](=O)[O-])ccc2C)S(C)(=O)=O)cc1 | - | - | ? | - | ? | ?
O=C(CN(C(=O)CNS(=O)(=O)c1ccc(F)cc1)C1CCCC1)NCc1ccco1 | - | - | - | - | - | -
CC(C)c1ccc2c(c1)[C@H]1OCC[C@H]1[C@@H](c1cccs1)N2 | 6.5µM | 2.3µM | 3.3µM | 7.3µM | 2.9µM | 9.2µM
O=C(OCCOc1cccc(Cl)c1)c1cc(S(=O)(=O)N2CCCCC2)ccc1N1CCOCC1 | ? | ? | - | ? | - | ?
O=C(O)Cn1cc(C(=S)N2CCOCC2)c2ccccc21 | - | - | - | - | - | -
COC(=O)c1scc(C)c1N/N=C(\C)c1ccc(F)cc1F | - | - | - | ? | - | -
OC(c1ccccc1)(c1nc(-c2ccc(Cl)cc2)cs1)C(F)(F)F (centres undefined) | - | - | ? | . | 16.4µM | .
NC(=O)COC(=O)c1cc([N+](=O)[O-])ccc1NCCO | - | - | - | - | - | -
O=C(NC1CCN(C(=O)N2c3ccccc3Sc3ccccc32)CC1)c1ccco1 | ? | - | 20.6µM | ? | ? | ?
COc1ccc2c(CNCc3ccc(C)o3)c(C(=O)O)n(Cc3ccccc3)c2c1 | ? | - | . | . | . | .
CC1=CC(C)(C)Nc2ccc(OC(=O)CCN3C(=O)c4ccccc4C3=O)cc21 | ? | ? | ? | 6.51µM | ? | 9.2µM
Cc1ccc(C)c(OC(=O)C2CSC3(C)CCC(=O)N23)c1C (centres undefined) | 16µM | - | - | - | - | -
CCN(Cc1ccc(Cl)s1)C(=O)c1cccc(OCc2c(C)noc2C)c1 | ? | 5.8µM | - | ? | - | -
